Measured values taken from PubChem BioAssay.
Records with an inconclusive call do not appear. Active and inactive are the calls of the source. Unless noted, how the calls were made is not given here.

Tests used:
[1] = yeast TOR pathway RPL19A-GFP modulators, primary screen, cell-based, S. cerevisiae, multiplex flow cytometry (AID 1862; in the data active means percent of DMSO control GFP below about 86%;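 further: lower values mimic rapamycin by blocking the RPL19A rise seen in DMSO cells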); settings: S. cerevisiae RPL19A-GFP strain, flow cytometry fluorescence, 3 h; at 10 µM; stronger effect = lower value
[2] = modulators of MEP2-GFP levels in yeast, primary screen, S. cerevisiae, multiplex flow cytometry (AID 1867;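 active means GFP response, as percent of the DMSO control, above the screen-wide mean plus 3 SD, about 139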;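 further: median GFP channel fluorescence of barcode-gated MEP2-GFP cells measured by flow cytometry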); settings: S. cerevisiae MEP2-GFP strain, 3 h, at 10 µM, stronger effect = higher value
[3] = modulators of CIT2-GFP expression in yeast, primary screen, S. cerevisiae, GFP fusion, multiplex flow cytometry (AID 1870;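 active means percent response above a set limit, the screen-wide mean plus 3 SD, cut at about 130% in these data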;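 further: barcoded CIT2-GFP strain pooled with four other GFP strains with rapamycin as positive control; median GFP fluorescence per well over plate mean of DMSO wells so 100% = DMSO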); settings: 3 h, at 10 µM, stronger effect = higher value
[4] = modulators of LAP4-GFP expression in yeast, primary screen, S. cerevisiae, multiplex flow cytometry (AID 1873;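 active means GFP signal, as percent of the solvent control, above the screen mean plus 3 SD, about 149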); settings: 3 h, at 10 µM, stronger effect = higher value
[5] = modulators of AGP1-GFP expression in yeast TOR pathway, primary screen, cell-based, multiplex flow cytometry, S. cerevisiae (AID 1887;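 active means GFP signal above the screen-wide mean plus 3 SD, that is over about 124.5% of the solvent control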;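 further: AGP1-GFP fusion strain of S. cerevisiae within a five-strain barcoded multiplex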); settings: 3 h, at 10 µM, stronger effect = higher value
[6] = inhibitors of CD8+ T cell-vesicle binding, pilot screen, LFA-1/ICAM-1 modulator project, MLPCN validation set, flow cytometry (AID 2523;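 active means response below a set limit, under 55% cells CD8-positive and vesicle-bound, and CD8 cells' 90th-percentile brightness under 279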;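 on vesicle binding response: mean PE anti-B7-1 fluorescence of CD8+ cells relative to row control; 100% = QL9-loaded vesicles with DMSO vehicle in the same plate row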); settings: 2C mouse CD8+ T cells, at 7 µM, stronger effect = lower value; double positive events: measured here: CD8+/vesicle+ event percentage
[7] = target: Integrin beta-1 (Homo sapiens) + Integrin alpha-4 (Homo sapiens) (UniProt P13612+P05556); test: inhibition of HUTS-21 binding to VLA-4, pilot screen, VLA-4 allosteric modulator project, U937 cells, HUTS-21 mAb, flow cytometry, validation set (AID 2674;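 active means inhibition above 50%, about 3 SD of the validation set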;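 further: antibody binding induced by the VLA-4 ligand LDV present at three times its Kd; 0% = LDV ligand with antibody and no compound and 100% = antibody without LDV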); settings: HUTS-21 LIBS mAb binding, at 6.7 µM, stronger effect = higher value
Integrin beta-1 (Homo sapiens) + Integrin alpha-4 (Homo sapiens), sequence (P05556 whole entry, looked up): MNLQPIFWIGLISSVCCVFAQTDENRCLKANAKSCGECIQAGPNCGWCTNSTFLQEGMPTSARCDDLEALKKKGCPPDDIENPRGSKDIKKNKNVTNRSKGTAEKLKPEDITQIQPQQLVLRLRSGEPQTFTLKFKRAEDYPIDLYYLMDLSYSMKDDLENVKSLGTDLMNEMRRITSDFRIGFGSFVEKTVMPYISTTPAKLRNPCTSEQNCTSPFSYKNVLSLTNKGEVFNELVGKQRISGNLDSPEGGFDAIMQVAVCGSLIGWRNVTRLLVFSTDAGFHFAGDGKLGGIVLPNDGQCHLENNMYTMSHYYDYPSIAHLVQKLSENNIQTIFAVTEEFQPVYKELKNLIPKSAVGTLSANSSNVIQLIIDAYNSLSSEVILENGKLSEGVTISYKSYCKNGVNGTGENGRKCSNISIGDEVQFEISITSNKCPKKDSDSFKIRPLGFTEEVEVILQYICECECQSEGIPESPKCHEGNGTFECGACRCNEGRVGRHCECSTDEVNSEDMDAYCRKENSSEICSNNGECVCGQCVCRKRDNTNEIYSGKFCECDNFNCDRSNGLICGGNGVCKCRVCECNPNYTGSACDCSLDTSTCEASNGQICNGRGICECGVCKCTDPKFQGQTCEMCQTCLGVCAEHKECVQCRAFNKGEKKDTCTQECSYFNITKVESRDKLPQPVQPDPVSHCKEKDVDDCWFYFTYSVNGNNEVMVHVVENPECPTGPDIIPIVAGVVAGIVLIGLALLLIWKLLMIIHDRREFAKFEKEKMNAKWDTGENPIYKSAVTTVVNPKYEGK
Integrin beta-1 (Homo sapiens) + Integrin alpha-4 (Homo sapiens), sequence (P13612 whole entry, looked up): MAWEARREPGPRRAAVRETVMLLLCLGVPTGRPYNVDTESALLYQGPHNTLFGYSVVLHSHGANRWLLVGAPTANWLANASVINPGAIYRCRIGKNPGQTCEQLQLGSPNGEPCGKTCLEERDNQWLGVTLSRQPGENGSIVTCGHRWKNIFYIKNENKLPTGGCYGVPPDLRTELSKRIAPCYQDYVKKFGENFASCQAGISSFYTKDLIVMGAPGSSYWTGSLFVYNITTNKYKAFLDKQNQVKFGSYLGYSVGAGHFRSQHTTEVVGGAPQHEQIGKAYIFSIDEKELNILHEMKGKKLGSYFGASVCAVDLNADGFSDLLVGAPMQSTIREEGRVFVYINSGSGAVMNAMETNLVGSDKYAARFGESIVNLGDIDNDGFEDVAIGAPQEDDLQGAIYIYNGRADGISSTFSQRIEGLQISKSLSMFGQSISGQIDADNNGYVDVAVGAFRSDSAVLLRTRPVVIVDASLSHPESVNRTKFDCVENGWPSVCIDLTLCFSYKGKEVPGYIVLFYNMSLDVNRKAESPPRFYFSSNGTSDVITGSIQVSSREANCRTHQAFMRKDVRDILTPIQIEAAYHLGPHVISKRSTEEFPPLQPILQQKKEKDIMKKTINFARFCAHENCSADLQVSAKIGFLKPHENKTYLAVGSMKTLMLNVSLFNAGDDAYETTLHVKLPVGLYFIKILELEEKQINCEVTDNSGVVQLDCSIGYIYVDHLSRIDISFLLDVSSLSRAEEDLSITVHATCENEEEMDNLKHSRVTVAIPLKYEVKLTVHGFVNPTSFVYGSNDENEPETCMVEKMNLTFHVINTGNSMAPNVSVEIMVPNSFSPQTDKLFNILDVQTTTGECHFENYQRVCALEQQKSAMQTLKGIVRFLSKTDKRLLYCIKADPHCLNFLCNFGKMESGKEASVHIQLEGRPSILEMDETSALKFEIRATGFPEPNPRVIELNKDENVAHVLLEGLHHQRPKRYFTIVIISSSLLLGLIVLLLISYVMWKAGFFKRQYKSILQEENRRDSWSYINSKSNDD

[8] = superoxide lowering in aged yeast cells, pilot screen, validation compound set (AID 2706;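 active means superoxide response below 65% of plate, a cut near 3 SD across the whole screen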;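 further: yeast exposed to compound for one week at 30 degrees C before staining; 100% = mean of all compound wells on the same plate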); settings: S. cerevisiae aging, superoxide DHE fluorescence; at 10 µM; stronger effect = lower value
[9] = target: Beta-adrenergic receptor kinase 1 (Homo sapiens) (UniProt P25098); test: GRK2 binders displacing RNA aptamer, biochemical, validation, human GRK2, bead flow cytometry (AID 488806;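 active means aptamer binding inhibition above 30%, about 3 SD of noise from non-fluorescent compounds; inactive means inhibition at or below 30%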); settings: bead-bound GRK2, FAM-aptamer displacement, at 10 µM, stronger effect = higher value
Beta-adrenergic receptor kinase 1 (Homo sapiens), sequence (P25098 whole entry, looked up): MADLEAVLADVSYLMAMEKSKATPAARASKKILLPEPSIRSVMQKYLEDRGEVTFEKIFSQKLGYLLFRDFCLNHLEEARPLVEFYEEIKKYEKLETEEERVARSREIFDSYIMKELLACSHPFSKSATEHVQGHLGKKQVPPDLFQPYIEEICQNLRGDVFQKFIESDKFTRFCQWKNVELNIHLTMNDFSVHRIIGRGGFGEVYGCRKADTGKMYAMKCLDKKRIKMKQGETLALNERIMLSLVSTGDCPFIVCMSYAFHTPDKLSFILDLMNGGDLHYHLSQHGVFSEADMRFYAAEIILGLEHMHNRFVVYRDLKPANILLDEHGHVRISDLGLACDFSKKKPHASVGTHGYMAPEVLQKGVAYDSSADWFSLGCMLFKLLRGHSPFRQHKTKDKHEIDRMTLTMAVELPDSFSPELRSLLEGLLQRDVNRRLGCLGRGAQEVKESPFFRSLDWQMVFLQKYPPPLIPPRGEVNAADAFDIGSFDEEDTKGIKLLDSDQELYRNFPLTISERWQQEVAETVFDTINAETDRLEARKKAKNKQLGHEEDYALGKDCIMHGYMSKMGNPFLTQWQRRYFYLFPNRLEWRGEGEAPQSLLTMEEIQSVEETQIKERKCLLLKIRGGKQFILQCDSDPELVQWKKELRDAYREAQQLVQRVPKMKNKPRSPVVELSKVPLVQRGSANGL

[10] = target: Beta-2 adrenergic receptor (Homo sapiens) (UniProt P07550); test: beta2AR agonists driving receptor internalization, pilot screen, cell-based, FAP fluorogen, flow cytometry, validation set (AID 504459;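 active means percent response above 42, roughly 3 SD of non-fluorescent test compounds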;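 further: agonist-driven loss of surface beta2AR via internalization measured by FAP dye flow cytometry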); settings: Am2.2-beta2AR cells, FAP surface receptor flow cytometry; at 10 µM; stronger effect = higher value
[11] = target: AP-2 complex subunit beta (Homo sapiens) (UniProt P63010); test: inhibitors of arrestin peptide binding to AP2, pilot screen, biochemical, validation set, GST-AP2 beads, flow cytometry (AID 504541;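 active means inhibition above 54%, about 3 SD of non-fluorescent compounds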;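 further: AP2 carries R879A mutation and is captured from E. coli lysate; bead-bound FITC arrestin peptide fluorescence measuring arrestin peptide binding to AP2; 0% = DMSO wells and 100% = excess unlabeled arrestin peptide control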); settings: FITC arrestin peptide, at 10 µM, stronger effect = higher value
AP-2 complex subunit beta (Homo sapiens), sequence (P63010 whole entry, looked up, one chain of several): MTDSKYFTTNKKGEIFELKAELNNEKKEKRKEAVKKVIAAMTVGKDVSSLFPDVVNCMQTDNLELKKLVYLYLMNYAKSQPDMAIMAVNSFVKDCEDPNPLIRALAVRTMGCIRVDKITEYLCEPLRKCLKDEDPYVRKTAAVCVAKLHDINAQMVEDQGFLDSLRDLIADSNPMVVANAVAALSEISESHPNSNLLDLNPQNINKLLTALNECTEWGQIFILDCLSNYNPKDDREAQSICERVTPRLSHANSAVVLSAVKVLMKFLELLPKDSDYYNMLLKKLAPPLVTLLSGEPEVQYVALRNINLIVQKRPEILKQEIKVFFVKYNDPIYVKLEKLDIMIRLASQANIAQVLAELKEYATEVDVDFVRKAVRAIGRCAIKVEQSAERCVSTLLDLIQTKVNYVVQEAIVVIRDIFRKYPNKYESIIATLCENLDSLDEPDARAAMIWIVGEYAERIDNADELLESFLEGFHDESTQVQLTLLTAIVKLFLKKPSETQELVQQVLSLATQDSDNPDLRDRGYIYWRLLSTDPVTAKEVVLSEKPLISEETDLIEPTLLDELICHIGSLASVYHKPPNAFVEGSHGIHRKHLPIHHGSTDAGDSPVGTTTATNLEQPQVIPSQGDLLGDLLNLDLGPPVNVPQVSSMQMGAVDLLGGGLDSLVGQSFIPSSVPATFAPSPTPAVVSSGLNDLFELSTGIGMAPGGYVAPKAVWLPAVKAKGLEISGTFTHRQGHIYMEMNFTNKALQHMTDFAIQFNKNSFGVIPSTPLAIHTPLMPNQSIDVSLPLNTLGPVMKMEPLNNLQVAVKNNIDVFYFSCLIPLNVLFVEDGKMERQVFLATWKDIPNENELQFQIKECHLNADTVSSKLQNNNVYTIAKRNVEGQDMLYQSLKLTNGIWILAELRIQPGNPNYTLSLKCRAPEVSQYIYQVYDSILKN

[12] = yeast V-ATPase proton transport modulators, S. cerevisiae, pHLuorin, HTS validation (AID 504600; in the data active means response above about 15%;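 further: plate controls were DMSO for no effect and reference compound for full effect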); settings: S. cerevisiae pHLuorin cytosolic pH, at 10 µM, stronger effect = higher value
[13] = system: anti-desmoglein-3 scFv antibody binding to human DSG3; test: inhibitors of anti-DSG3 scFv binding to DSG3, pilot screen, biochemical, validation compound set, bead-based, flow cytometry (AID 588368;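 active means binding below the plate cutoff, the plate median minus 3 SD, with a reading above zero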;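 further: signal is the median channel fluorescence of bead-bound GFP antibody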); settings: Protein G beads, DSG3-Fc, scFv-GFP binding, at 10 µM, stronger effect = lower value
[14] = system: Botulinum neurotoxin type F light chain protease (Clostridium botulinum); test: Botulinum neurotoxin type F light chain protease inhibition, multiplex microsphere flow cytometry, validation set (AID 588459); settings: multiplex microsphere protease substrate cleavage assay, at 10 µM, stronger effect = higher value
[15] = target: Botulinum neurotoxin type A (Clostridium botulinum) (UniProt P0DPI0); test: BoNT/A light chain protease inhibitors, biochemical, multiplex microsphere flow cytometry, validation set (AID 588460); settings: at 10 µM, stronger effect = higher value
Botulinum neurotoxin type A (Clostridium botulinum), sequence (P0DPI0 whole entry, looked up): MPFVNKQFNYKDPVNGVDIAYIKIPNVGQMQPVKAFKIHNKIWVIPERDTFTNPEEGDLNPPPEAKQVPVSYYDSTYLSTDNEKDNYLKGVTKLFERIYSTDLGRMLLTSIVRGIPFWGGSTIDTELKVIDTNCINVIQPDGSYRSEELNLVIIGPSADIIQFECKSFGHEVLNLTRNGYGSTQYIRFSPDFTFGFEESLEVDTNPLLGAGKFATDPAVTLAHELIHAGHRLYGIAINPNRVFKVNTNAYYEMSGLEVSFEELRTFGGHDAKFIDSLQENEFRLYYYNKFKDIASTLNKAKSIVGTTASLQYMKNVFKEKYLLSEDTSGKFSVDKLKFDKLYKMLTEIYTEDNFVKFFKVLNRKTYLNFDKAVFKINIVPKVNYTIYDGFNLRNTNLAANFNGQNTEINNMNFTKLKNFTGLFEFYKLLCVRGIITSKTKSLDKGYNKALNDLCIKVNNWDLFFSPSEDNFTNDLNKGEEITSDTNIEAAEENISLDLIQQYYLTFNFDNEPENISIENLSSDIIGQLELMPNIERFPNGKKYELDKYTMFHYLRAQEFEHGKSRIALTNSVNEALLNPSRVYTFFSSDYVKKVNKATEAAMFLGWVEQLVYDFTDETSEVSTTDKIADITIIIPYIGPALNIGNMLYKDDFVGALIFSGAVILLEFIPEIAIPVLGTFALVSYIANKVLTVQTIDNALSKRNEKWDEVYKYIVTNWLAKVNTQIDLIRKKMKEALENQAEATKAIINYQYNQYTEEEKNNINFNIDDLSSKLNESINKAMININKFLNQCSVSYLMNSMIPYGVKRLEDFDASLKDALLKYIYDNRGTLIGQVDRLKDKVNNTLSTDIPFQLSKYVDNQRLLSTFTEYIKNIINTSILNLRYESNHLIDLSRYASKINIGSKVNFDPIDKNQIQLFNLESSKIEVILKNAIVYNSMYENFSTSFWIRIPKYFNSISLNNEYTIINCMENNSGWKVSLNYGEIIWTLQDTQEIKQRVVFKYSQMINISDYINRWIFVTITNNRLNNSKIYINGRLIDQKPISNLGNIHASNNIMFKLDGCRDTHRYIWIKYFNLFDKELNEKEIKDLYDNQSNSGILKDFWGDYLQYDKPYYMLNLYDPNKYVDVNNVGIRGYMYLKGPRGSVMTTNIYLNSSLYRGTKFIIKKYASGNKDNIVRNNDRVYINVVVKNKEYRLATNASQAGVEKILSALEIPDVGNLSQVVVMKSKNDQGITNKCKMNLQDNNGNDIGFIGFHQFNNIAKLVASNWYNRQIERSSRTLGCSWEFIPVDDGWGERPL

[16] = target: Lethal factor (Bacillus anthracis) (UniProt P15917); test: Lethal factor protease inhibitors, Bacillus anthracis, multiplex microsphere cleavage assay, validation set (AID 588461); settings: flow cytometry, at 10 µM, stronger effect = higher value
[17] = inhibitors of fungal efflux pumps CDR1, CDR2, MDR1, pilot screen, validation compound set, multiplex, phenotypic (AID 588506;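 active means efflux inhibition above 0.42, the validation set average plus 4 SD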;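 further: Nile Red retained in cells so higher fluorescence means more efflux inhibition; 0 = negative control wells and 1 = enniatin B 25 µM full block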); settings: S. cerevisiae pump-expressing triplex, Nile Red efflux flow cytometry; at 10 µM; stronger effect = higher value
[18] = target: ATP-binding cassette sub-family B member 6 (Homo sapiens) (UniProt Q9NP58); test: ABCB6 transporter inhibitors, pilot screen, K562-ABCB6 cells, flow cytometry, validation set (AID 588550;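 active means inhibition above the screen-wide mean plus 3 SD, about 51%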;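 further: 0% = DMSO wells and 100% = benzethonium chloride 70 µM positive control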); settings: K562-ABCB6 porphyrin accumulation, 1 h, at 10 µM, stronger effect = higher value
[19] = promoters of myeloid differentiation in arrested cells, primary screen, cell-based, GFP/MAC1 double positive, flow cytometry, validation set (AID 588685;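 active means differentiation response of at least 50%, scaled between solvent and reference control, from cells with both markers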;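 further: compound exposure lasts four days before antibody staining and flow analysis; 0% = DMSO wells and 100% = 5 µM fulvestrant positive control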); settings: ER-HoxA9 marrow cells, stronger effect = higher value

Nc1ccncc1
61%: double positive events [6]
inactive: percent of DMSO control GFP [1] 97.9% | GFP response vs DMSO [2] 119% | percent response of DMSO control [3] 111% | GFP response vs DMSO [4] 77.6% | GFP response, % of DMSO [5] 99.6% | vesicle binding response [6] 218% | inhibition [7] -0.33% | superoxide response (% of plate) [8] 94.5% | aptamer binding inhibition [9] 1% | response [10] -11.6% | inhibition [11] -14.8% | response [12] -2.33% | binding (% of control) [13] 108% | inhibition [14] 2.4% | inhibition [15] -0.4% | inhibition [16] -3% | efflux inhibition (fraction of control) [17] -0.02 | inhibition [18] 13% | differentiation response [19] 4.09%

c1ccc2c(c1)Nc1ccccc1S2
inactive: percent of DMSO control GFP [1] 92.8% | GFP response vs DMSO [2] 139% | percent response of DMSO control [3] 95.2% | GFP response vs DMSO [4] 81.4% | GFP response, % of DMSO [5] 84.7% | vesicle binding response [6] 121% | inhibition [7] 12.3% | superoxide response (% of plate) [8] 81.7% | aptamer binding inhibition [9] 2% | response [10] 1.66% | inhibition [11] 9.01% | response [12] -2.45% | binding (% of control) [13] 100% | inhibition [14] -1.5% | inhibition [15] 0.5% | inhibition [16] -2.6% | efflux inhibition (fraction of control) [17] 0.27 | inhibition [18] 9% | differentiation response [19] 1.64%
61.9%: double positive events [6]

c1ccc2c3c([nH]c2c1)CNCC3
inactive: percent of DMSO control GFP [1] 100% | GFP response vs DMSO [2] 104% | percent response of DMSO control [3] 106% | GFP response vs DMSO [4] 111% | GFP response, % of DMSO [5] 105% | vesicle binding response [6] 82.8% | inhibition [7] -19.9% | superoxide response (% of plate) [8] 113% | aptamer binding inhibition [9] -5% | response [10] -12.8% | inhibition [11] -0.49% | response [12] 0.12% | binding (% of control) [13] 181% | inhibition [14] -9.7% | inhibition [15] 0.1% | inhibition [16] -60.3% | efflux inhibition (fraction of control) [17] 0.395 | inhibition [18] -82% | differentiation response [19] -0.18%
55.3%: double positive events [6]

O=c1[nH]c2ccccc2n1C1CCN(CCCC(c2ccc(F)cc2)c2ccc(F)cc2)CC1
56.5%: double positive events [6]
active: response [10] 67.3% | response [12] 73.1%
inactive: percent of DMSO control GFP [1] 97.1% | GFP response vs DMSO [2] 107% | percent response of DMSO control [3] 103% | GFP response vs DMSO [4] 130% | GFP response, % of DMSO [5] 120% | vesicle binding response [6] 184% | inhibition [7] 41.5% | superoxide response (% of plate) [8] 88.4% | aptamer binding inhibition [9] -13% | inhibition [11] -9.19% | binding (% of control) [13] 114% | inhibition [14] -2.3% | inhibition [15] -1.7% | inhibition [16] -3% | efflux inhibition (fraction of control) [17] 0.12 | inhibition [18] 6% | differentiation response [19] 13.7%

NC(=O)CN1CCCC1=O
inactive: percent of DMSO control GFP [1] 95% | GFP response vs DMSO [2] 113% | percent response of DMSO control [3] 118% | GFP response vs DMSO [4] 73.2% | GFP response, % of DMSO [5] 91% | vesicle binding response [6] 191% | inhibition [7] 3.55% | superoxide response (% of plate) [8] 95.8% | aptamer binding inhibition [9] -4% | response [10] -20.5% | inhibition [11] -5.52% | response [12] 0.81% | binding (% of control) [13] 105% | inhibition [14] 1.5% | inhibition [15] 0.4% | inhibition [16] 1.1% | efflux inhibition (fraction of control) [17] -0.09 | inhibition [18] 4% | differentiation response [19] -1.64%
54.5%: double positive events [6]

C=C1CC[C@@]2(O)[C@H]3Cc4ccc(O)c5c4[C@@]2(CCN3CC2CC2)[C@H]1O5
64.3%: double positive events [6]
inactive: percent of DMSO control GFP [1] 107% | GFP response vs DMSO [2] 95.1% | percent response of DMSO control [3] 109% | GFP response vs DMSO [4] 90.1% | GFP response, % of DMSO [5] 102% | vesicle binding response [6] 1650% | inhibition [7] 14.1% | superoxide response (% of plate) [8] 98.9% | aptamer binding inhibition [9] -2% | response [10] -8.78% | inhibition [11] -7.26% | response [12] 5.8% | binding (% of control) [13] 99% | inhibition [14] 2.7% | inhibition [15] -0.2% | inhibition [16] 8.1% | efflux inhibition (fraction of control) [17] -0.26 | inhibition [18] 13% | differentiation response [19] 10%

CC1CCC[C@H](O)CCCCCc2cc(O)cc(O)c2C(=O)O1 (stereo not given in full)
62.7%: double positive events [6]
active: efflux inhibition (fraction of control) [17] 0.69
inactive: percent of DMSO control GFP [1] 102% | GFP response vs DMSO [2] 99.7% | percent response of DMSO control [3] 106% | GFP response vs DMSO [4] 114% | GFP response, % of DMSO [5] 109% | vesicle binding response [6] 174% | inhibition [7] 19% | superoxide response (% of plate) [8] 111% | aptamer binding inhibition [9] -3% | response [10] -2.64% | inhibition [11] -18.8% | response [12] 6.16% | binding (% of control) [13] 106% | inhibition [14] -0.6% | inhibition [15] 0.6% | inhibition [16] -2.4% | inhibition [18] -7% | differentiation response [19] -4.57%

CC(C)CC12CN3CCN(CC(C3)C1O)C2 (stereo not given)
65.4%: double positive events [6]
inactive: percent of DMSO control GFP [1] 89.8% | GFP response vs DMSO [2] 116% | percent response of DMSO control [3] 111% | GFP response vs DMSO [4] 89.7% | GFP response, % of DMSO [5] 105% | vesicle binding response [6] 153% | inhibition [7] -2.27% | superoxide response (% of plate) [8] 91.5% | aptamer binding inhibition [9] -7% | response [10] 4.34% | inhibition [11] -0.1% | response [12] -1.9% | binding (% of control) [13] 110% | inhibition [14] 3.6% | inhibition [15] -0.7% | inhibition [16] -4.5% | efflux inhibition (fraction of control) [17] -0.28 | inhibition [18] 13% | differentiation response [19] 10.6%
